# The supplement of paper PMC6555819
# Test system: PPARg:RXRa DBDmut IVT, anti-RXR (DBD mutation: RXRa K156A/R161A, NR concentration 270 nM, RXRa partner concentration 90 nM)
# Assay: PBM binding z-score (relative to random genomic background probes); higher = stronger binding; sequences stand for … in GC…GCGATTGACAGCGTAGAATGAAGG
# Procedure, shortened: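 The probes on custom Agilent 4×180K protein-binding microarrays were double-stranded, with 34-nt variable regions bearing direct-repeat seeds, single-nucleotide variants, half-site ablations and random human genomic background sequences. Incubation lasted 1 h with ligand-free nuclear receptor dimers in PBS pH 7.4, 2% milk, 0.02% Triton X-100, 1 mM DTT, 0.2 mg/mL BSA and 0.4 mg/ml salmon testes DNA. Antibodies against each partner (one per run) detected bound dimers, and fluorescence scans were regression-normalized. Binding z-scores take the random background probes as reference.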
row,Sequence,PBM binding z-score
1,TATACAGGGTCAAAGGCCACAGTACGAATGTCGA,2.84
2,GATACAGGGTCAGCTAGAGCCCAGAGTATGGAAA,0.771
3,TATACAGGGACAAAGGCCAGAGTACGAATGTCGA,-0.141
4,TCGAGTAGGTTAGGGGCATTGAGAATGGCGTCGA,1.85
5,CCTCGGAGGACAGAAGGTCAGAGCTGTCCGCTTT,0.195
6,CGTCCAAGGTCATAGGAGGTCCGTGAAGACAGAT,3.08
7,AGTCAAAGTCCACTAGGTAACGTAAGATTCAGCT,1.22
8,CCTTACGGGTCACGAGGTTATAGAACGACGAGCG,4.22
9,TGAATGAGGTTATAAGAACAGGGAACGTTGCAAA,0.968
10,CGAACTACGTCATTGACAGGACAGTGAATAGTAA,-0.246
11,ATACCAAGGTGATCGTGAGGTGGTTGATACTAAC,0.119
12,TCTAGTTGCTCACGGAGGTCACACACGACGGGTA,1.58
13,CCTCGGGGGACAACAGGAGGTCAGAGCTGCCAGA,0.622
14,CTCGAAAGGTCGGTTGAGGTGAGTATTCGGATAA,0.311
15,TAGCCTAGGTCATATCGGGCCAGTATACGCTATA,1.18
16,AGAACGAGGGCACGCTGAGTTGTTAGCAGAGTAG,4.03
17,ACAGACTGGTGATGAAGGTAACTCAGGCTATCAT,-0.615
18,CTCGAAAGGTCGTGCTCAGGTGAGTCTACCAAAC,1.08
19,AGAACGAGGGCACGCTGAGTTGACAGCAGAGTAG,3.94
20,ACTAGCAAGCCAAGTTTGGGTCACTCAAACAAAG,-0.834
21,CCTTACGGCTCAAGGTTATAGCACGGGTGGTACG,-0.441
22,CCTATTAGTTGACCATAAGGGCTACCGAAGCTCG,0.457
